High-throughput results as filed in PubChem.
Pf growth 48h – inhibits P. falciparum growth in the first generation, 48 h | P. falciparum luciferase growth in erythrocytes, 48 h | Potency, µM (series often up to 28.7 µM), inactives show top-dose activity change, negative = inhibition, usual class: inhibitors | 5.9% of 310,000 active | AID 504832; note: potency is the fitted concentration of half-maximal effect; % is set by controls: 0 for no effect and ±100 for the full control effect
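A one-generation exposure of luciferase-tagged malaria parasites in RPMI 1640/Albumax erythrocyte culture, 37 C and 5% CO2. Inhibition is inferred from decreased luminescence after adding detection reagent.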
Pf growth 96h – P. falciparum growth inhibition at 96 hour, primary screen for plastid delayed-death inhibitors; P. falciparum luciferase reporter growth, 96 h; Potency, µM (highest dose often 28.7 µM), inactives show at the top dose activity change, negative = inhibition, usual class: inhibitors; 6.9% of 320,000 active; note: potency is the fitted concentration of half-maximal effect; % is set by controls: 0 for no effect and ±100 for the full control effect
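Infected RBCs, 2% Hct / 0.05% parasitemia final; luciferase-reporter P. falciparum; cpd 96 h, 37 C, 5% CO2; luciferase detection reagent; luminescence.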
AMA1-RON2 inh – inhibitors of Plasmodium falciparum AMA1-RON2 interaction; AlphaScreen AMA1-biotinylated RON2 peptide binding; Potency, µM (top dose mostly 58.2 µM), without a hit: at the top dose activity change, negative = inhibition, actives largely listed as inhibitors; 0.2% of 360,000 active; AID 720542;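 note: potency is the fitted concentration of half-maximal effect; 0% = vehicle wells and -100% = peptide control; nearly all actives have a fitted effect of over 45% in size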
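AMA1 (3D7) with his tag at 25 nM final met compounds first, then biotinylated RON2 peptide at 25 nM; detection used donor plus acceptor beads, 10 µg/mL apiece, read by AlphaScreen after 30 min at room temperature.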
SARS PLP yeast – SARS-CoV PLP inhibition in yeast; S. cerevisiae expressing SARS-CoV PLpro, growth rescue; Potency, µM (doses to about 32.9 µM), without a hit: at the highest dose activity, positive = growth rescue, most hits filed as activators; 0.19% of 330,000 active; calls by dose curve; note: potency is the fitted concentration of half-maximal effect; 0% is about no effect; nearly all actives have a fitted effect of over 55% in size
Cycloheximide cs – counter-screen hit for Shiga toxin inhibitors, cycloheximide | AID 2314 | 12% of 300,000 active | max response, % | cell reporter, cycloheximide protein synthesis inhibition counterscreen; in the data active = max response mostly above about 13%, no sharp cut-off; inactive = mostly below about 14%; note: read at 38.3 µM for the half of the compounds with a filed dose; 0% is about no effect
Shiga toxin inh – inhibitors of Shiga toxin in Vero cells; 9.2% of 290,000 active; Vero cells, Shiga toxin protein synthesis inhibition reporter; inhibition, % at 38.7 µM; AID 2315; in the data active = inhibition mostly above about 28%, no sharp cut-off; inactive = mostly below about 43%; note: 0% is about no effect
Starred values were filed as active, the others as inactive; ? = inconclusive; . = no result shown; [ ] = another dose, or the depositor's remark. In the library only some 19% were active in any assay of this set; here they are far more common. Unless noted, calls come from the whole dose curve; as a rule, active = well fitted curve in the direction sought with a large enough effect; inconclusive = small, poorly fitted or top-dose-only effect, or another doubt; inactive = no such curve, though single readings can be large; an effect the other way counts as inactive or inconclusive.

SMILES	Pf growth 48h	Pf growth 96h	AMA1-RON2 inh	SARS PLP yeast	Cycloheximide cs	Shiga toxin inh
CCOC(=O)N/N=C/C=C/c1ccccc1	73%	?	-2%	-25%	61*	60*
Cc1nnc(N/N=C/c2ccc(-c3ccc(Br)cc3)o2)n1N	?	3.7µM*	88%	-14%	15	62
CC(=O)Nc1ccc2c(c1)C(=O)c1cccc(C(=O)O)c1-2	.	.	3%	.	.	.
COc1ccc(CCNc2nc(-c3sc(C)nc3C)cs2)cc1OC	.	?	?	-20%	10	10
Cc1cnc(NC(=O)Cc2ccc(Br)cc2)s1	4%	?	-4%	?	2	2
Cc1ccc(NS(=O)(=O)c2cccc(C(=O)Nc3cccnc3)c2)c(C)c1	.	.	10%	1%	.	.
Cc1ncc(CC(=O)n2cc(C(=O)c3cc(F)ccc3O)cn2)s1	19%	52%	64%	-1%	34*	45*
COc1ccc(C(=O)/C=C/c2cn(CC(O)CN3CCN(C)CC3)c3ccccc23)cc1OC (stereo unspecified)	4.7µM*	12µM*	-21%	0%	-2	-2
CC(=O)Nc1c(NC(=O)CC#N)[nH]c2c(c1=O)c(=O)n(C)c(=O)n2C	17%	-25%	14%	0%	4	5
CCOc1cc(C(=O)Nc2ccon2)cc(OCC)c1OCC	-4%	.	11%	-3%	2	29
COc1ccc(OC)c(C(=O)CSc2nc3c(c(=O)n(C)c(=O)n3C)n2C(C)C)c1	5%	15µM*	-10%	10%	-3	-3
COC(=O)c1c(NC(=O)Cc2cccs2)sc2c1CCCC2	-6%	?	-10%	-18%	30*	22
CCN(CC)S(=O)(=O)c1cc(C(=O)OCC(=O)Nc2cccc(S(=O)(=O)N(C)C)c2)ccc1F	-8%	?	9%	0%	7	-13
Cn1c(-c2ccc(F)cc2)cnc1NCc1cccc([N+](=O)[O-])c1	6%	?	-27%	6%	-3	-4
CN1CCN(NC(=O)c2ccc(S(=O)(=O)N3CC4(C)CC3CC(C)(C)C4)cc2)CC1 (stereo unspecified)	0%	5%	-2%	0%	-1	-13
O=c1c2c(c(-c3ccccc3)nn1Cc1ccccc1)CCCC2	?	-7%	-12%	-3%	10	23
C=C(C)COc1ccc(-c2[nH]ncc2Oc2cccc(OC)c2)c(O)c1	9.3µM*	8.3µM*	92%	-18%	5	-21
CCN1c2ccccc2-c2nc3ccccc3n2C1c1ccco1 (stereo unspecified)	12µM*	4.7µM*	54%	-20%	-4	-3
Oc1c(Br)cc(/C=N/Nc2ccc(Cl)nn2)cc1Br	0.52µM*	1µM*	25%	-8%	12	15
Clc1ccc(Nc2ccc(NCc3ccccc3)nn2)cc1	4.7µM*	1.9µM*	-9%	12%	34*	60*
Cc1onc(-c2ccccc2Cl)c1C(=O)Oc1cc(N)n(S(=O)(=O)c2ccc(F)cc2)n1	6%	?	-23%	-1%	-3	-17
O=C(NNc1c(Cl)cccc1Cl)c1ccno1	9%	18%	5%	1%	-1	6
CCCCn1nc(C(=O)NCC(c2cccs2)N2CCOCC2)c2ccccc2c1=O (stereo unspecified)	9.3µM*	?	-7%	-2%	.	.
CCOc1ccc(N(CC(=O)Nc2nccs2)S(=O)(=O)c2c(C)noc2C)cc1	.	?	27%	0%	-6	-19
CCCCCCCCCCSc1n[nH]c(NC(C)=O)n1	-5%	.	13%	-2%	-1	-7
SMILES	Pf growth 48h	Pf growth 96h	AMA1-RON2 inh	SARS PLP yeast	Cycloheximide cs	Shiga toxin inh
CC(C)(C)C1CCc2nc(NC(=O)Cc3cn4ccsc4n3)sc2C1 (stereo unspecified)	-12%	.	-13%	-11%	37*	146*
COc1ccc(/C=C/C(=O)Oc2cccc(/C=N/NC(=O)COc3c(C)cccc3C)c2)cc1	23%	-2%	-7%	1%	53*	105*
Cc1nc2cc(NC(=O)c3ccc(Br)s3)ccc2s1	212%	243%	-1%	-6%	63*	117*
[2H]c1c([2H])c([2H])c(-c2nc(N3CCCCCC3)sc2C(=O)c2ccccc2)c([2H])c1[2H]	?	4.1µM*	26%	-15%	-4	-12
CCn1c(=O)c2sccc2n2c(CCCC(=O)NCc3cccnc3)nnc12	25%	13µM*	8%	0%	2	1
COc1cc(-c2nnc(CSc3nnc(N)s3)o2)cc(OC)c1OC	10%	-15%	-5%	-19%	-4	-8
COCCN(C(C)=O)c1nnc(-c2cnccn2)s1	28%	2.3µM*	-11%	12%	4	-11
CCOC(=O)c1ccc2[nH]c3c(c2c1)CCCCC3=O	?	-11%[5.75 µM]	-6%	2%	15*	50*
Cc1ccc(NC(=O)NC2CCCCCCC2)cc1C	4%	?	11%	1%	27	19
COc1ccc(NC(=O)c2ccc(Cl)c(S(=O)(=O)N3CCc4ccccc4C3)c2)cn1	1.9µM*	.	-10%	-10%	-2	30
O=C(Nc1ccc(F)c(Cl)c1)C1CC(=O)n2c(nc3ccccc32)N1 (stereo unspecified)	4.7µM*	20%	10%	0%	5	58
O=C(CCCOc1ccc(Br)cc1)Nc1ccc(S(=O)(=O)N2CCOCC2)cc1	?	8.3µM*	0%	-3%	.	.
Fc1ccc(-c2cnc[nH]2)cc1	45%	.	-12%	-3%	23*	35
COc1ccccc1C(CC(=O)Nc1nccs1)c1ccco1 (stereo unspecified)	2.9µM*	6.6µM*	-1%	6%	1	-3
CC(=O)n1cc(/C=N/NC(=O)c2cccc(O)c2)c2ccccc21	.	?	79%	1%	36*	59*
Cc1ccc2c(COC(=O)CNC(=O)c3ccccc3)cc(=O)oc2c1	41%	48%	-8%	?	36*	28
N#C/C(=C\c1ccc(N2CCOCC2)c([N+](=O)[O-])c1)c1nc2ccccc2[nH]1	?	?	0%	4%	13*	13
O=C(Nc1ccccc1)c1cccc(N2CCCC2=O)c1	183%	?	41%	-10%	34*	40*
CCOC(=O)CSc1nnc(CSc2nc3sc4c(c3c(=O)[nH]2)CCCC4)n1-c1ccccc1	36%	117%	-13%	0%	2	-11
Cc1ccc2oc(C(=O)NC3CCS(=O)(=O)C3)c(C)c2c1 (stereo unspecified)	53%	95%	-15%	-2%	30*	35*
COC(=O)c1[nH]c2ccccc2c1NC(=O)CN1CCN(c2cccc(Cl)c2)CC1	3.3µM*	4%	-4%	1%	12	-5
